# Records with an inconclusive call do not appear. The source made the active and inactive calls. Unless noted, calls follow the shape of the dose curve; as a rule, active = well fitted curve in the direction sought with a large enough effect; inconclusive = small, poorly fitted or top-dose-only effect, or another doubt; inactive = no such curve, though single readings can be large; an effect the other way counts as inactive or inconclusive.
# What was measured:
# [1] = target: Lysosomal acid glucosylceramidase (Homo sapiens) (UniProt P04062); test: Glucocerebrosidase-p2 (AID 348; in the data active = potency below about 10 µM; also: potency is read from the fitted curve at half-maximal effect); details: purified GBA, blue fluorogenic substrate, 40 min
# Procedure, shortened: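 Compounds titrated from 0.6 nM upwards against 0.2 nM enzyme in pH 5.9 citric acid/KH2PO4, taurocholate, tween-20; blue fluorogenic substrate 80 uM, 40 min room temperature, stopped and read Ex 365/Em 440 for AC50.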
# [2] = AP1 Signaling Pathway (AID 357; active = well fitted curve in either direction with a large enough effect, not every such curve was filed as active;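 also: ME-180 reporter cells stimulated with EGF at its EC50 level; % is scaled to controls: 0 for no effect and ±100 for the full control effect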); details: ME-180 AP-1-bla reporter, EGF-induced, beta-lactamase ratio, 5 h; at 7.69 µM (top of the series) unless noted
# Procedure, shortened: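 Cells are seeded overnight, exposed to compound titrations and an EC50 level of EGF for 5 hours at 37 °C, then loaded with CCF4 dye for 2.5 hours. Beta-lactamase activity under the AP-1 element is read as a blue/green ratio.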
# [3] = target: Cytochrome P450 1A2 (Homo sapiens) (UniProt P05177); test: p450-cyp1a2 (AID 410; calls by dose curve; also: potency is read from the fitted curve at half-maximal effect); details: recombinant CYP1A2, luciferin-ME demethylation, luminescence; series mostly up to 57 µM
# Procedure, shortened: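 Inhibition was calculated relative to 57 uM furafylline (full inhibition). The reaction used human CYP1A2 at 20nM with Luciferin-ME at its Km, 100uM, driven by an NADPH-regenerating system for 60 min at room temperature.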
# [4] = NFAT Signaling Pathway (AID 444; active = well fitted curve in either direction with a large enough effect, not every such curve was filed as active;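 also: carbachol stimulus at about its EC50 of 1 µM final; % is scaled to controls: 0 for no effect and ±100 for the full control effect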); details: Jurkat NFAT-bla M1, carbachol, beta-lactamase ratio, 5 h; at 7.69 µM (top of the series) unless noted
# Procedure, shortened: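 Jurkat cells with NFAT-driven β-lactamase reporter and co-expressed M1 receptor, stimulated with carbachol (final 1 uM, ~EC50), compound titration, 5 h at 37 °C. CCF4 loaded 1 h at RT; 460/530 nm ratio gave %activity and AC50.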
# [5] = Stat Signaling Pathway (AID 446; active = well fitted curve in either direction with a large enough effect, not every such curve was filed as active;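 also: ME-180 cervical cancer cells given 40 pM IL-6 alongside compound; SIE-controlled beta-lactamase reporter measured as 460/530 nm FRET emission ratio; % is scaled to controls: 0 for no effect and ±100 for the full control effect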); details: ME-180 SIE beta-lactamase reporter, IL-6 stimulated, 5 h; at 7.69 µM (top of the series) unless noted
# Procedure, shortened: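 ME-180 SIE-bla cells; overnight plating; cpd + IL-6 40 pM, 5 h, 37 C; LiveBLAzer 2.5 h RT; 460/530 nm emission ratio. Normalized to 300 pM IL-6 and 125 nM JAK inhibitor controls.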
# [6] = target: Glucocorticoid receptor (Homo sapiens) (UniProt P04150); test: GR-GFP Redistribution (AID 450;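 active = compounds whose dose series gives a full or clear partial fitted curve of increased nuclear translocation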; also: potency is read from the fitted curve at half-maximal effect); details: U2OS GR-GFP nuclear translocation, laser cytometry, 2 h
# [7] = target: Glucocorticoid receptor (Homo sapiens) (UniProt P04150); test: GR-EFC Redistribution (AID 451; calls by dose curve; also: potency is read from the fitted curve at half-maximal effect); details: CHO-K1 GR-EFC translocation, beta-gal luminescence, 2 h
# Procedure, shortened: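 CHO-K1 cells expressing nuclear EA and GR-ED fragments of b-gal; compounds titrated up to 46 uM final, 2 h at 37 C. GR nuclear translocation read as complemented b-gal luminescence after 1 h RT detection.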
# [8] = target: Mitogen-activated protein kinase 10 (Mus musculus) (UniProt Q61831); test: JNK3 AlphaScreen Assay (AID 530; active = well fitted curve in either direction with a large enough effect, not every such curve was filed as active;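 also: kinase came from lysate of stimulated human HepG2 cells; signal reports phosphorylation of biotinylated GST-cJun 1-79 at Ser73 with 10 µM ATP; % is scaled to controls: 0 for no effect and ±100 for the full control effect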); details: JNK3 lysate, c-Jun phosphorylation; series mostly up to 57.1 µM
# Procedure, shortened: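 qHTS format: compounds tested as titrations against IL-1beta/TNF-alpha-activated HepG2 lysate JNK3 with biotin-GST-cJun substrate and 10 uM ATP at room temperature. Loss of anti-phospho-cJun AlphaScreen signal indicates inhibition.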
# [9] = target: 3',5'-cyclic-AMP phosphodiesterase 4B (Homo sapiens) (UniProt Q07343); test: qHTS Assay for Inhibitors of PDE-IV (AID 607; active = well fitted activation curve with a large enough effect in the main read-out, with a control signal flat, not every such curve was filed as active; also: % of control where 0% means no effect); details: HEK293 ACTOne CNG channel cells, membrane potential fluorescence; series mostly up to 22.9 µM
# Procedure, shortened: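 ACTOne HEK293 cells carry a modified cAMP-gated CNG channel and express endogenous PDE4; plated 1000 cells/well, compounds up to 22.9 uM final. Membrane-potential dye fluorescence (ex 535/em 590) was read; parental cells received 10 uM forskolin + 100 uM RO 20-1724.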
# [10] = target: Cytochrome P450 3A4 (Homo sapiens) (UniProt P08684); test: qHTS Assay for Activators of Cytochrome P450 3A4 (AID 885); details: recombinant CYP3A4, Luciferin-PPXE luminescence, 60 min; series mostly up to 57.1 µM; also: nearly all actives have a fitted effect of over 65% in size
# Procedure, shortened: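 20nM CYP3A4 + 25uM Luciferin-PPXE (=KM), 200mM KPO4; cpd 10 min RT; NADPH regen, 60 min RT; stop w/ detection buffer, 20 min; luminescence. Normalized to 57 uM ketoconazole.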
# [11] = qHTS Assay for Lipid Storage Modulators (AID 1519; calls by dose curve); details: Drosophila S3 cells, BODIPY lipid droplet/cell ratio, laser cytometry, cells loaded with oleic acid; for activity change, negative = inhibition: at 57.5 µM (top of the series)
# Procedure, shortened: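 Cells seeded at 5,000 per well were treated with compounds over a concentration series and loaded with oleic acid (400 uM, as added). Lipid droplet fluorescence (488 nm excitation, 500-530 nm channel) was read by laser-scanning cytometry and normalized to 20 uM Triacsin C.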
# [12] = Primary qHTS for small molecule stabilizers of the endoplasmic reticulum resident proteome: Secreted ER Calcium Modulated Protein (SERCaMP) assay (AID 1508630); details: SH-SY5Y GLuc-SERCaMP (Gaussia luciferase released on ER calcium loss) secretion, thapsigargin, luminescence; series mostly up to 38.4 µM; also: % is scaled to controls: 0 for no effect and ±100 for the full control effect
# Procedure, shortened: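 GLuc-SERCaMP-expressing SH-SY5Y cells, pretreated 16 h with compound, are challenged with thapsigargin to empty ER calcium stores; after 4 h, coelenterazine is added directly to the medium and luminescence is imaged.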
# [13] = target: Rap guanine nucleotide exchange factor 3 (Homo sapiens) (UniProt O95398); test: Confirmatory qHTS for agonist of cAMP-regulated guanine nucleotide exchange factor 3 (EPAC1) (AID 1645881); details: EPAC1 Rap1B BODIPY-GDP exchange fluorescence, 100% = cAMP control response; series mostly up to 154 µM;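 also: EPAC1 catalysed release of BODIPY-GDP from Rap1B seen as fluorescence loss; nearly all actives have a fitted effect of over 75% in size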
# [14] = target: Rap guanine nucleotide exchange factor 4 (Homo sapiens) (UniProt Q8WZA2); test: Confirmatory qHTS for agonist of cAMP-regulated guanine nucleotide exchange factor 4 (EPAC2) (AID 1645884); details: EPAC2 GEF activity, Rap1B-BODIPY-GDP fluorescence, percent relative to cAMP agonist control; series mostly up to 154 µM;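 also: nucleotide exchange releases bodipy-GDP from Rap1 and this lowers its fluorescence; % is scaled to controls: 0 for no effect and ±100 for the full control effect; nearly all actives have a fitted effect of over 65% in size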
# [15] = target: Dual specificity protein kinase CLK4 (Homo sapiens) (UniProt Q9HAZ1); test: qHTS Assay for Inhibitors of CDC-like Kinase 4 (Kinase-Glo Assay) (AID 1770); details: recombinant Clk4, Kinase-Glo ATP depletion luminescence; series mostly up to 66.7 µM; also: % is scaled to controls: 0 for no effect and ±100 for the full control effect; nearly all actives have a fitted effect of over 65% in size
# Procedure, shortened: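 Clk4 25 nM, RS peptide 100 uM, ATP 1 uM, pH 7.5 Tris, 10 mM MgCl2, 2.5 mM DTT; 4.5 h RT; ATP depletion read by Kinase-Glo luminescence.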
# [16] = target: Dual specificity protein kinase CLK4 (Homo sapiens) (UniProt Q9HAZ1); test: qHTS Assay for Inhibitors of CDC-like Kinase 4 (ADP-Glo Assay) (AID 1771); details: recombinant CLK4, ADP-Glo luminescence; series mostly up to 80 µM; also: % is scaled to controls: 0 for no effect and ±100 for the full control effect; nearly all actives have a fitted effect of over 70% in size
# Procedure, shortened: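 Kinase reaction: Clk4 at 25 nM, RS repeat peptide substrate at 100 uM, ATP at 1 uM, 1 hr, room temperature. Product ADP detected as luciferase signal via ADP-Glo.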
# [17] = target: Dual specificity protein kinase CLK4 (Homo sapiens) (UniProt Q9HAZ1); test: qHTS Assay for Inhibitors of CDC-like Kinase 4 (ADP-FP Assay) (AID 1795); details: Transcreener ADP fluorescence polarization; series mostly up to 50 µM;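 also: recombinant human CLK4 phosphorylating RS repeat peptide at 1 µM ATP; % is scaled to controls: 0 for no effect and ±100 for the full control effect; nearly all actives have a fitted effect of over 60% in size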
# Procedure, shortened: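 Kinase activity was followed as ADP output, converted from fluorescence polarization with a calibration curve. Reactions ran one hour at low ATP (1 uM) with RS peptide substrate.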
# [18] = target: Ubiquitin carboxyl-terminal hydrolase 1 (Homo sapiens) (UniProt O94782); test: Inhibitors of USP1/UAF1: Pilot qHTS (AID 504865); details: purified USP1/UAF1, Ub-rhodamine cleavage fluorescence; series mostly up to 54.9 µM;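 also: rhodamine fluorescence freed from ubiquitin-rhodamine substrate followed over time; top concentration of the series differs between compounds; % is scaled to controls: 0 for no effect and ±100 for the full control effect; nearly all actives have a fitted effect of over 35% in size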
# Procedure, shortened: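 Enzyme-free wells gave the negative control, while test wells held 1nM USP1/UAF1 preincubated with compound for 15 min at room temperature. Ub-Rho at 150nM final started the reaction, and fluorescence at 480/540 nm was recorded kinetically.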
# [19] = target: Rap guanine nucleotide exchange factor 4 (Homo sapiens) (UniProt Q8WZA2); test: Confirmatory qHTS for antagonist of cAMP-regulated guanine nucleotide exchange factor 4 (EPAC2) (AID 1645885); details: EPAC2 Rap1B-BODIPY-GDP exchange fluorescence, biochemical; series mostly up to 114 µM; also: nearly all actives have a fitted effect of over 25% in size; also: potency is read from the fitted curve at half-maximal effect
# [20] = measured here: cell count channel max response
# [21] = measured here: lipid channel max response
# Sequence of Glucocorticoid receptor (Homo sapiens) (P04150 whole entry, looked up, the tested form may be a part): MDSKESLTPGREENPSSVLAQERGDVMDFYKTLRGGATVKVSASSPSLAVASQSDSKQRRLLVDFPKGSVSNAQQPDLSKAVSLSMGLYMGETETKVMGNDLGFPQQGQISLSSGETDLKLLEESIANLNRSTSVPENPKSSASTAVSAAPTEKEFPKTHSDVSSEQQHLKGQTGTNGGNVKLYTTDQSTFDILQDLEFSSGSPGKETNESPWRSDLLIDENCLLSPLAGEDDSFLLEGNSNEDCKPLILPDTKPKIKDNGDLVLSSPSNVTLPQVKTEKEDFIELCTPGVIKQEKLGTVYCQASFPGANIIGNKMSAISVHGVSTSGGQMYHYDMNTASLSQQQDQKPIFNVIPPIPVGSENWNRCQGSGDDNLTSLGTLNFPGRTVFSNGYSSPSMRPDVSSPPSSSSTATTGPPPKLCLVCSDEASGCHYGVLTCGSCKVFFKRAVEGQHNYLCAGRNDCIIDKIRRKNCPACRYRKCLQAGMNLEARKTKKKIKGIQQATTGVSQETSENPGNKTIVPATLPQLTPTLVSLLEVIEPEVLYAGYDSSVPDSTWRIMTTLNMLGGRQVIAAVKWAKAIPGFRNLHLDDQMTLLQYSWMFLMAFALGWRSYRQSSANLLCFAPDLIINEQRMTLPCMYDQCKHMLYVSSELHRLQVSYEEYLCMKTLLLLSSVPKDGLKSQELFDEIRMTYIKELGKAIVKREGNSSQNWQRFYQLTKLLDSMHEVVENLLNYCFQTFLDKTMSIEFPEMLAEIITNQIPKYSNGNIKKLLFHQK
# Sequence of Lysosomal acid glucosylceramidase (Homo sapiens) (P04062 whole entry, looked up): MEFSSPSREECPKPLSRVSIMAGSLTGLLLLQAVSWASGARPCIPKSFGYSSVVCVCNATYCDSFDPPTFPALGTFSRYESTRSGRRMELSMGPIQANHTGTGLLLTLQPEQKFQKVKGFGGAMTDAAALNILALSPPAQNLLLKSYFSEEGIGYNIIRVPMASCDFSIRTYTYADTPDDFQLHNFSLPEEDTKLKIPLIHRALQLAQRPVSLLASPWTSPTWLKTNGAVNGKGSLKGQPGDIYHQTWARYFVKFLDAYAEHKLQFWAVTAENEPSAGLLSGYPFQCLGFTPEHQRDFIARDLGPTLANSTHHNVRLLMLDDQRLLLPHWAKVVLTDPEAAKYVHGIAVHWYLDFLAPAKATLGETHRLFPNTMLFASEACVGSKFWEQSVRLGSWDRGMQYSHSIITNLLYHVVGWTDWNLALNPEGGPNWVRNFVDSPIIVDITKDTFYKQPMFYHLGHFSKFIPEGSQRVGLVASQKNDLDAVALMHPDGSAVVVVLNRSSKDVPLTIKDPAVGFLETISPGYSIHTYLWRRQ
# Sequence of Cytochrome P450 1A2 (Homo sapiens) (P05177 whole entry, looked up): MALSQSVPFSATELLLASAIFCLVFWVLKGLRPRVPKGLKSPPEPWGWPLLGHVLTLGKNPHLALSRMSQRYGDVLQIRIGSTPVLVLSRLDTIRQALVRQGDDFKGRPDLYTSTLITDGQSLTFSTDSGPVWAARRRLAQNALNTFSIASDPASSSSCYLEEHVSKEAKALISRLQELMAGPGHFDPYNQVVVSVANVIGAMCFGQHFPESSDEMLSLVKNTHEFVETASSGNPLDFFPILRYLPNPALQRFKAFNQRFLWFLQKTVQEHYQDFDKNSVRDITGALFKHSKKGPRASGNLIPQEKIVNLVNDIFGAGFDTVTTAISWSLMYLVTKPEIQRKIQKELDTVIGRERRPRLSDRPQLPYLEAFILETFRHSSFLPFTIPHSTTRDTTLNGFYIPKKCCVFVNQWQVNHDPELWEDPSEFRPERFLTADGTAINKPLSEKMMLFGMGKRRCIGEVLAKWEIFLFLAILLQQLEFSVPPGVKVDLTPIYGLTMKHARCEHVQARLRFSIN
# Sequence of Rap guanine nucleotide exchange factor 3 (Homo sapiens) (O95398 whole entry, looked up): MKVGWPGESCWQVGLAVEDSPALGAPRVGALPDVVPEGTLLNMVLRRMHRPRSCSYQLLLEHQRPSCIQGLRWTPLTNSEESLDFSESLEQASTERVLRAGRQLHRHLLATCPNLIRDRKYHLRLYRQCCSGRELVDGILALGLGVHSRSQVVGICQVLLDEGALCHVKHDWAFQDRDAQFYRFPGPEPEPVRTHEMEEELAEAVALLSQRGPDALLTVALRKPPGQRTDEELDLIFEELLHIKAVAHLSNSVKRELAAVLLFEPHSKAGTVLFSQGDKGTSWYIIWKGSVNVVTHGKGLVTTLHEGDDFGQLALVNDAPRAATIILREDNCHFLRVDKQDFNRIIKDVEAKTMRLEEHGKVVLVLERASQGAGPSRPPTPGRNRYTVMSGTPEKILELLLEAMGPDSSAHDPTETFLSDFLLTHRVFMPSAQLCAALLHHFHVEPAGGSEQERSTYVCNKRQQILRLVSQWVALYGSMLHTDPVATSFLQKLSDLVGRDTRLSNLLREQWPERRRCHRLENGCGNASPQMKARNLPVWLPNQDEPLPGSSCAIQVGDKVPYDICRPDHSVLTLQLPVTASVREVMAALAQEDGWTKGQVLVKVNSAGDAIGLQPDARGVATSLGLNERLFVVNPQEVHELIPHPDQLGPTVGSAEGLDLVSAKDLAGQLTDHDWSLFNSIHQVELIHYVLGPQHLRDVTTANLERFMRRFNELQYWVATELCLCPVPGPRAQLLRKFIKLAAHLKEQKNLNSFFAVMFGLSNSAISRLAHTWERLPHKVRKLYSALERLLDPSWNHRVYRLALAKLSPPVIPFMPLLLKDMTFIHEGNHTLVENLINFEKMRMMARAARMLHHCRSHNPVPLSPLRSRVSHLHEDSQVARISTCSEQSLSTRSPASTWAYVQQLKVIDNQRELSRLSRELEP
# Sequence of Rap guanine nucleotide exchange factor 4 (Homo sapiens) (Q8WZA2 whole entry, looked up): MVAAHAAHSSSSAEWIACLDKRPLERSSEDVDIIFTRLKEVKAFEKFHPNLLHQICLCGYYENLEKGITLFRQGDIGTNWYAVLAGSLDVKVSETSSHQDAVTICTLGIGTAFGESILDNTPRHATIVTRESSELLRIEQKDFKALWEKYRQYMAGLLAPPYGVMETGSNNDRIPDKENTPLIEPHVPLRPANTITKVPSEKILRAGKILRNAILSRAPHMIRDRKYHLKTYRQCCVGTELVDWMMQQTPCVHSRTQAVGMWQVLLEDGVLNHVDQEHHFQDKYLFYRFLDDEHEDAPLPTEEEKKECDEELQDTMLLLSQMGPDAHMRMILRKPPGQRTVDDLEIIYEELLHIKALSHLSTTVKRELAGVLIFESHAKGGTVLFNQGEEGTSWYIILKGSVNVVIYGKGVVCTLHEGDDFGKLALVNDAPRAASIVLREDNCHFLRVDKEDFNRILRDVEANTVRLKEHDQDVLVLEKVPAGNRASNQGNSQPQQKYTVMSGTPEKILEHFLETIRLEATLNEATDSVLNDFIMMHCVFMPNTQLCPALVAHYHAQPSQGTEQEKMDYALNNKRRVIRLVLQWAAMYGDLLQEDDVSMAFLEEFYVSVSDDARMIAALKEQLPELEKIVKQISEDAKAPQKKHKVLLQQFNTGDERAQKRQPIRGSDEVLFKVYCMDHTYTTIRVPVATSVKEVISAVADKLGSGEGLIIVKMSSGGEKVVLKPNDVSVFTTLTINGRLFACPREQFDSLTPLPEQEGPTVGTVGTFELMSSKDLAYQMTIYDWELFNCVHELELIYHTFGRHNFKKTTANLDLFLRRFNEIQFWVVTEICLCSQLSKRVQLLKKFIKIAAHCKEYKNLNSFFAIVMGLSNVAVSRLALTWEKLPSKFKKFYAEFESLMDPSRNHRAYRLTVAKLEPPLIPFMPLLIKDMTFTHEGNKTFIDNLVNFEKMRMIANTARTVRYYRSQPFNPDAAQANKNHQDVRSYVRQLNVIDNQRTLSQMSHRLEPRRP
# Sequence of Dual specificity protein kinase CLK4 (Homo sapiens) (Q9HAZ1 whole entry, looked up): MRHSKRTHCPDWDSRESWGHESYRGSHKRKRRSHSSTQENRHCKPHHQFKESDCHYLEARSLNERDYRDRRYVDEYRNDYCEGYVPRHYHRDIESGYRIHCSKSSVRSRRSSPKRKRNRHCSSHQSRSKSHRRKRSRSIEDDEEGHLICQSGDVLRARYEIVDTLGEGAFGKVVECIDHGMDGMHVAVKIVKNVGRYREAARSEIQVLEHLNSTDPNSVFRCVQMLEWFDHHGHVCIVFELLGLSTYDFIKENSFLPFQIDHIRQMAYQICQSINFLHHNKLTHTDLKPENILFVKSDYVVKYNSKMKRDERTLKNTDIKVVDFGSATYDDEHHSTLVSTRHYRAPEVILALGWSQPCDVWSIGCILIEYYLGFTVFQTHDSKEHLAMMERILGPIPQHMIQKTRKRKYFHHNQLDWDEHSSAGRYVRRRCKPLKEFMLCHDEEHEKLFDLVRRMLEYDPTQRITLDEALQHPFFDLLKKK
# Sequence of Cytochrome P450 3A4 (Homo sapiens) (P08684 whole entry, looked up): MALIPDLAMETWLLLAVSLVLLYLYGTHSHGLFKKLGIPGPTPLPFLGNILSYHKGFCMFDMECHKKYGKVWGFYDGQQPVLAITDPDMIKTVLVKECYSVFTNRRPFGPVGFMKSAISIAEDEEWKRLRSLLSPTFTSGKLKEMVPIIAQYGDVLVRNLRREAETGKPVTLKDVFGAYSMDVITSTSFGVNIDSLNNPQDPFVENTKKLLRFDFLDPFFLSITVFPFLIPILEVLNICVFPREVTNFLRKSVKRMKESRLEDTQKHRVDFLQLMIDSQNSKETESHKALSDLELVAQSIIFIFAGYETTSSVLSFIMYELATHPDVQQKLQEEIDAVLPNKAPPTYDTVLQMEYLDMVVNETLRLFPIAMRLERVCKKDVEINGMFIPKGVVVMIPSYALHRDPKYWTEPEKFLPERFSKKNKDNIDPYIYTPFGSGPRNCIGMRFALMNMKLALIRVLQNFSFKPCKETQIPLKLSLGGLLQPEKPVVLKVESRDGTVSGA
structure (smiles),measurement,setting,value
O=c1cnc2cnc(Oc3cccc(Cl)c3)nc2n1Cc1ccc(F)cc1,Potency,[1],> 11.4 µM (inactive)
same,"activity change, negative = inhibition",[2],-16% (inactive)
same,Potency,[3],15.8 µM (active)
same,"activity change, negative = inhibition",[4],-9.66% (inactive)
same,"activity, negative = inhibition",[5],-7.55% (inactive)
same,Potency,[6],> 9.22 µM (inactive)
same,Potency,[7],> 46 µM (inactive)
same,outcome,[8],inactive
same,Potency,[9],inactive
same,Potency,[10],inactive
same,"activity change, negative = inhibition",[11],3.63% (inactive)
same,max response,[11]; [20],17.8%
same,max response,[11]; [21],21.6%
same,Potency,[12],inactive
same,outcome,[13],inactive
same,outcome,[14],inactive
N#CCCn1c(=O)cnc2cnc(Oc3ccccc3)nc21,Potency,[1],> 11.4 µM (inactive)
same,"activity change, negative = inhibition",[2],-16.3% (inactive)
same,Potency,[3],15.8 µM (active)
same,"activity change, negative = inhibition",[4],11.7% (inactive)
same,"activity, negative = inhibition",[5],-2.6% (inactive)
same,Potency,[6],> 9.22 µM (inactive)
same,Potency,[7],> 46 µM (inactive)
same,outcome,[8],inactive
same,"activity change, negative = inhibition",[11],5.36% (inactive)
same,max response,[11]; [20],9.06%
same,max response,[11]; [21],13.1%
same,Potency,[15],inactive
same,Potency,[16],inactive
same,Potency,[17],inactive
same,Potency,[18],inactive
same,Potency,[12],inactive
Cn1cc(-c2nc3cncnc3n(Cc3ccc(F)cc3)c2=O)c2ccccc21,Potency,[1],> 11.4 µM (inactive)
same,"activity change, negative = inhibition",[2],-19.3% (inactive)
same,Potency,[3],1.26 µM (active)
same,"activity change, negative = inhibition",[4],-18.4% (inactive)
same,"activity, negative = inhibition",[5],-7.96% (inactive)
same,Potency,[6],> 9.22 µM (inactive)
same,Potency,[7],> 46 µM (inactive)
same,outcome,[8],inactive
same,"activity change, negative = inhibition",[11],6.13% (inactive)
same,max response,[11]; [20],15.3%
same,max response,[11]; [21],20.1%
same,Potency,[15],inactive
same,Potency,[16],inactive
same,Potency,[17],inactive
same,Potency,[18],inactive
same,Potency,[12],inactive
O=C(Oc1ccccc1)N1CCC2(CCCN(c3ccccc3)C2)CC1,Potency,[1],> 11.4 µM (inactive)
same,"activity change, negative = inhibition",[2],8.28% (inactive)
same,Potency,[3],15.8 µM (active)
same,"activity, negative = inhibition",[5],8.61% (inactive)
same,Potency,[7],> 46 µM (inactive)
same,outcome,[8],inactive
same,Potency,[10],inactive
same,"activity change, negative = inhibition",[11],-26.4% (inactive)
same,max response,[11]; [20],17%
same,max response,[11]; [21],-12.6%
same,Potency,[12],inactive
same,outcome,[13],inactive
same,outcome,[14],inactive
same,Potency,[19],inactive
COc1ccccc1CNc1ccnc(-c2ccc3c(c2)OCO3)n1,"activity change, negative = inhibition",[2],-17.7% (inactive)
same,Potency,[3],0.631 µM (active)
same,"activity change, negative = inhibition",[4],-13.2% (inactive)
same,"activity, negative = inhibition",[5],-21.3% (inactive)
same,Potency,[6],> 46 µM (inactive)
same,Potency,[7],> 46 µM (inactive)
same,outcome,[8],inactive
same,Potency,[10],inactive
same,"activity change, negative = inhibition",[11],9.28% (inactive)
same,max response,[11]; [20],-12.3%
same,max response,[11]; [21],-4.95%
same,Potency,[12],inactive
same,outcome,[13],inactive
same,outcome,[14],inactive
same,Potency,[19],17.5 µM (active)

# Source: PubChem BioAssay (NCATS)
